Positions count from the first letter of the chain named.
Key:
Assay in all cases: PBM; 200 nM protein, PBS
Conditions in all cases: dsDNA, one strand shown
SIX6 [1] = target: T1, SIX6 (Homo sapiens, UniProt O95475 114-200, L167I)
T1 sequence: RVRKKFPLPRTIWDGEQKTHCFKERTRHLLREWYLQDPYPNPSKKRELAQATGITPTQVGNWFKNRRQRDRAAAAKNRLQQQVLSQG

SIX6 [2] = target: T2, SIX6 (Homo sapiens, UniProt O95475 114-200, L143V)
T2 sequence: T1 sequence with L30V, I54L

SIX6 [3] = target: T3, SIX6 (Homo sapiens, UniProt O95475 114-200, H141N)
T3 sequence: T1 sequence with H28N, I54L

SIX6 [4] = target: T4, SIX6 (Homo sapiens, UniProt O95475 114-200, T165P)
T4 sequence: T1 sequence with T52P, I54L

SIX6 [5] = target: T5, SIX6 (Homo sapiens, UniProt O95475 114-200, L167M)
T5 sequence: T1 sequence with I54M

SIX6 [6] = target: T6, SIX6 (Homo sapiens, UniProt O95475 114-200, L143M)
T6 sequence: T1 sequence with L30M, I54L

SIX6 [7] = target: T7, SIX6 (Homo sapiens, UniProt O95475 114-200, L143I)
T7 sequence: T1 sequence with L30I, I54L

SIX6 [8] = target: T8, SIX6 (Homo sapiens, UniProt O95475 114-200, T165G)
T8 sequence: T1 sequence with T52G, I54L

SIX6 [9] = target: T9, SIX6 (Homo sapiens, UniProt O95475 114-200, T139Q)
T9 sequence: T1 sequence with T26Q, I54L

SIX6 [10] = target: T10, SIX6 (Homo sapiens, UniProt O95475 114-200, T165A)
T10 sequence: T1 sequence with T52A, I54L

SIX6 [11] = target: T11, SIX6 (Homo sapiens, UniProt O95475 114-200, L167V)
T11 sequence: T1 sequence with I54V

SIX6 [12] = target: T12, SIX6 (Homo sapiens, UniProt O95475 114-200)
T12 sequence: T1 sequence with I54L

SIX6 [13] = target: T13, SIX6 (Homo sapiens, UniProt O95475 114-200, T165I)
T13 sequence: T1 sequence with T52I, I54L

Sequence | binding signal (SIX6 [1]) | binding signal (SIX6 [2]) | binding signal (SIX6 [3]) | binding signal (SIX6 [4]) | binding signal (SIX6 [5]) | binding signal (SIX6 [6]) | binding signal (SIX6 [7]) | binding signal (SIX6 [8]) | binding signal (SIX6 [9]) | binding signal (SIX6 [10]) | binding signal (SIX6 [11]) | binding signal (SIX6 [12]) | binding signal (SIX6 [13])
ATGATACG | 11.2 upbm affinity estimate (log intensity, higher = more binding, comparable within an allelic series) | 10.3 upbm affinity estimate (log intensity, higher = more binding, comparable within an allelic series) | 11.2 upbm affinity estimate (log intensity, higher = more binding, comparable within an allelic series) | 9.78 upbm affinity estimate (log intensity, higher = more binding, comparable within an allelic series) | 10.6 upbm affinity estimate (log intensity, higher = more binding, comparable within an allelic series) | 11 upbm affinity estimate (log intensity, higher = more binding, comparable within an allelic series) | 10.4 upbm affinity estimate (log intensity, higher = more binding, comparable within an allelic series) | 11.3 upbm affinity estimate (log intensity, higher = more binding, comparable within an allelic series) | 11.2 upbm affinity estimate (log intensity, higher = more binding, comparable within an allelic series) | 11.1 upbm affinity estimate (log intensity, higher = more binding, comparable within an allelic series) | 11 upbm affinity estimate (log intensity, higher = more binding, comparable within an allelic series) | 11 upbm affinity estimate (log intensity, higher = more binding, comparable within an allelic series) | 10.9 upbm affinity estimate (log intensity, higher = more binding, comparable within an allelic series)
ATGGTATC | 11 upbm affinity estimate (log intensity, higher = more binding, comparable within an allelic series) | 10.3 upbm affinity estimate (log intensity, higher = more binding, comparable within an allelic series) | 11 upbm affinity estimate (log intensity, higher = more binding, comparable within an allelic series) | 9.62 upbm affinity estimate (log intensity, higher = more binding, comparable within an allelic series) | 10.6 upbm affinity estimate (log intensity, higher = more binding, comparable within an allelic series) | 10.7 upbm affinity estimate (log intensity, higher = more binding, comparable within an allelic series) | 10.4 upbm affinity estimate (log intensity, higher = more binding, comparable within an allelic series) | 11.1 upbm affinity estimate (log intensity, higher = more binding, comparable within an allelic series) | 11.2 upbm affinity estimate (log intensity, higher = more binding, comparable within an allelic series) | 10.9 upbm affinity estimate (log intensity, higher = more binding, comparable within an allelic series) | 10.8 upbm affinity estimate (log intensity, higher = more binding, comparable within an allelic series) | 10.9 upbm affinity estimate (log intensity, higher = more binding, comparable within an allelic series) | 10.8 upbm affinity estimate (log intensity, higher = more binding, comparable within an allelic series)
CGCGCTCC | 8.99 upbm affinity estimate (log intensity, higher = more binding, comparable within an allelic series) | 8.9 upbm affinity estimate (log intensity, higher = more binding, comparable within an allelic series) | 8.83 upbm affinity estimate (log intensity, higher = more binding, comparable within an allelic series) | 9.01 upbm affinity estimate (log intensity, higher = more binding, comparable within an allelic series) | 8.97 upbm affinity estimate (log intensity, higher = more binding, comparable within an allelic series) | 9.06 upbm affinity estimate (log intensity, higher = more binding, comparable within an allelic series) | 8.97 upbm affinity estimate (log intensity, higher = more binding, comparable within an allelic series) | 8.86 upbm affinity estimate (log intensity, higher = more binding, comparable within an allelic series) | 9.04 upbm affinity estimate (log intensity, higher = more binding, comparable within an allelic series) | 8.97 upbm affinity estimate (log intensity, higher = more binding, comparable within an allelic series) | 8.93 upbm affinity estimate (log intensity, higher = more binding, comparable within an allelic series) | 8.91 upbm affinity estimate (log intensity, higher = more binding, comparable within an allelic series) | 8.89 upbm affinity estimate (log intensity, higher = more binding, comparable within an allelic series)
ACATATCA | 11.3 upbm affinity estimate (log intensity, higher = more binding, comparable within an allelic series) | 10.4 upbm affinity estimate (log intensity, higher = more binding, comparable within an allelic series) | 11.3 upbm affinity estimate (log intensity, higher = more binding, comparable within an allelic series) | 9.99 upbm affinity estimate (log intensity, higher = more binding, comparable within an allelic series) | 10.7 upbm affinity estimate (log intensity, higher = more binding, comparable within an allelic series) | 11.1 upbm affinity estimate (log intensity, higher = more binding, comparable within an allelic series) | 10.4 upbm affinity estimate (log intensity, higher = more binding, comparable within an allelic series) | 11.3 upbm affinity estimate (log intensity, higher = more binding, comparable within an allelic series) | 11.3 upbm affinity estimate (log intensity, higher = more binding, comparable within an allelic series) | 11.2 upbm affinity estimate (log intensity, higher = more binding, comparable within an allelic series) | 11.1 upbm affinity estimate (log intensity, higher = more binding, comparable within an allelic series) | 11.1 upbm affinity estimate (log intensity, higher = more binding, comparable within an allelic series) | 11.1 upbm affinity estimate (log intensity, higher = more binding, comparable within an allelic series)
